Bioassay records as filed in PubChem.
KCNQ2 enhance: potentiators of rat KCNQ2 potassium channel. CHO-K1 KCNQ2, FluxOR thallium flux fluorescence; stronger effect = higher value. Potassium voltage-gated channel subfamily KQT member 2 (Rattus norvegicus), O88943. AID 2239, 2010. hit rate 0.54% among 310,000. B-score at 10 µM;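 active = fluorescence ratio B-score at least 3 SD of library B-scores, with initial fluorescence B-score within 3 of them, cut at about 5.3 in these data; same plate scores as AID 2156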;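 note: B-score of peak minus minimum over baseline fluorescence ratio after K+ and Tl+ stimulus; positive B-score means potentiation of KCNQ2 with more thallium influx and brighter signal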
Target sequence (O88943 whole entry, looked up): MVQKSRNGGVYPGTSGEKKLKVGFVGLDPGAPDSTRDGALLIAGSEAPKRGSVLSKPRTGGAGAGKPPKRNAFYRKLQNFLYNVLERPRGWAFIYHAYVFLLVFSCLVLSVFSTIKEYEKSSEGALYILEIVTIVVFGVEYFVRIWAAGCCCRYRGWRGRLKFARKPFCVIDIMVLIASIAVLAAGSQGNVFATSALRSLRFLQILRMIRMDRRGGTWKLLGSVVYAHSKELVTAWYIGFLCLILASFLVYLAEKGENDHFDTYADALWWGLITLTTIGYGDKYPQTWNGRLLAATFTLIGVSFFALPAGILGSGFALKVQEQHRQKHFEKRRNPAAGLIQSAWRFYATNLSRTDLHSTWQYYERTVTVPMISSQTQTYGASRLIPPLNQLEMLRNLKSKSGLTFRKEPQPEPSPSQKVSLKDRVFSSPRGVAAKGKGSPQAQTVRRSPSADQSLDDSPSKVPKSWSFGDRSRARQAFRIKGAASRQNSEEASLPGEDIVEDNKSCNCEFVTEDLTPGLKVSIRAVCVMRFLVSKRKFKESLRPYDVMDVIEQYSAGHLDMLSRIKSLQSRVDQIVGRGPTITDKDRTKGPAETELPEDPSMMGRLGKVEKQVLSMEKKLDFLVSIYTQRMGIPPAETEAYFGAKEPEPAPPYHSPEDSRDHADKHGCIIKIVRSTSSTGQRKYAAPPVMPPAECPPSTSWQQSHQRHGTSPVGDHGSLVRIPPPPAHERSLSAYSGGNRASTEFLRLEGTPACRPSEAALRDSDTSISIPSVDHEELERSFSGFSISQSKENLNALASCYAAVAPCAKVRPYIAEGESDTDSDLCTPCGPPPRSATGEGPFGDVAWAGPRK
KCNQ2 inh: rat KCNQ2 potassium channel inhibitors, primary screen, cell-based, CHO-K1, FluxOR thallium flux, B-score | B-score at 10 µM | Potassium voltage-gated channel subfamily KQT member 2 (Rattus norvegicus), O88943 | hit rate 1.1% among 310,000 | 20 min; stronger effect = lower value;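 active = fluorescence ratio B-score at most minus 3 library SDs, with starting brightness B-score within 2 library SDs, cut at about -5.5 in these data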
Kir21 confirm: mouse Kir2.1 channel blockers, retest, confirmation, cell-based, FluxOR thallium flux, duplicate; AID 2032, 2009; hit rate 41% among 2,300; Tl flux remaining, % of negative control (stronger effect = lower value), % at 10 µM; shares compounds with KCNQ2 enhance; Kir2.1-expressing cells, FluxOR thallium flux fluorescence; stronger effect = lower value;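 active = Primary-screen hit whose thallium flux fell at least 3 control SD below untreated wells in both duplicates, with normal baseline fluorescence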;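 note: 0% = blank wells without stimulus and 100% = stimulated no-compound controls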
HEK293 ctr: alters thallium flux in parental HEK293 cells, Kir2.1 counter-screen | shares compounds with KCNQ2 enhance | FluxOR thallium flux fluorescence; 0% = unstimulated blank wells | FluxOR signal as % of negative control (100 = no effect), % at 10 µM | hit rate 19% among 2,300 | AID 2105;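 active = dye signal at least 3 control SD above or below untreated wells in both duplicates, raw fluorescence within 3, either direction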;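 note: percent is based on the flux ratio of peak minus minimum fluorescence over baseline F0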
CHO-K1 Tl ctr: nonspecific thallium flux increase in parental CHO-K1, confirmation, counter-screen for KCNQ2 potentiator project, cell-based, FluxOR thallium flux, duplicate. activity increase over 3SD of controls, % at 10 µM. AID 2282, 2010. hit rate 43% among 1,200. parental CHO-K1 cells, FluxOR thallium flux fluorescence; zero = vehicle mean+3SD, 100% = vehicle-minus-blank window. shares compounds with KCNQ2 enhance;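 active = signal rise of at least 3 SD above the untreated control mean, in both duplicate wells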;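 note: counter screen of KCNQ2 potentiator hits so any rise reflects channel-independent effects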
KCNQ1 pot spec: human KCNQ1 channel potentiation off-target, confirmation, selectivity assay for KCNQ2 potentiator project, cell-based, CHO, FluxOR thallium flux; activation over 3SD threshold, % at 10 µM; shares compounds with KCNQ2 enhance; hit rate 28% among 1,200; CHO KCNQ1 stable, FluxOR thallium flux fluorescence; beyond 3SD, as % of vehicle-control signal;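 active = fluorescence ratio rise of at least 3 SD of vehicle wells above their mean, in both replicate wells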;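 note: 0% = vehicle mean plus 3 SD and 100% = vehicle minus unstimulated blank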
KCNQ2 pot confirm: rat KCNQ2 channel potentiators, confirmation, cell-based, CHO, FluxOR thallium flux, duplicate; shares compounds with KCNQ2 enhance; CHO-KCNQ2 cells, FluxOR thallium flux fluorescence; potentiation, less the hit threshold, % at 10 µM; hit rate 68% among 1,200; AID 2287, 2010;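 active = fluorescence ratio rising 3 SD or more over the vehicle control mean in both replicates, plus primary screen hit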;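 note: peak minus minimum thallium fluorescence divided by baseline after K/Tl stimulus; 0% = vehicle mean plus 3 SD and 100% = vehicle minus unstimulated blank difference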
Kir21 spec: mouse Kir2.1 channel activation off-target, confirmation, selectivity assay for KCNQ2 potentiator project, cell-based, HEK293, FluxOR thallium flux; shares compounds with KCNQ2 enhance; HEK293 Kir2.1, FluxOR thallium flux fluorescence; activity over 3SD threshold, % at 10 µM; hit rate 2% among 1,200; AID 2345, 2010;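 active = fluorescence ratio rise of at least 3 SD above the vehicle-control mean, seen in both replicates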;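 note: 0% = vehicle mean plus 3 SD and 100% = vehicle minus no-stimulus blank window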
KCNQ2 W236L pot: potentiators of retigabine-insensitive KCNQ2 W236L, mechanism study for KCNQ2 potentiator project, cell-based, rat KCNQ2 W236L, CHO, automated patch clamp; shares compounds with KCNQ2 enhance; current increase over 3SD of negative controls (%), stronger effect = higher value, % at 25 µM; hit rate 10% among 940; AID 2558, 2010; automated patch clamp current;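 active = current increase at least 3 SD of the untreated controls above them in both duplicate recordings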
An asterisk follows results filed as active; i = inactive; x = no result shown. Most compounds without a hit are left out; they make up all but 1.6% or so of the library.

SMILES | KCNQ2 enhance | KCNQ2 inh | Kir21 confirm | HEK293 ctr | others
CCOC(=O)c1c(-c2ccc(C)o2)csc1N | x | i | x | x
CCOC(=O)C1=C(COC(=O)/C=C/c2ccco2)NC(=O)NC1C (centres undefined) | 1.37 | i | x | x
CCOc1ccccc1C(=O)Nc1ccccc1C(N)=O | 0.61 | i | x | x
COc1cccc(C(=O)NCc2ccco2)c1 | 8.95* | i | i | 74.0%* | CHO-K1 Tl ctr=-10.2;KCNQ1 pot spec=-11.9;KCNQ2 pot confirm=-30.7;Kir21 spec=-44.9
O=C(c1nc2ccc(Cl)cn2c1CN1CCC(O)CC1)N1CCc2ccccc2C1 | 0.37 | i | x | x
CC(=O)NNc1nc2ccccc2s1 | 0.39 | i | x | x
COc1ccc(OC)c(C(C)NC(=O)Nc2ccccc2)c1 (centres undefined) | 9.56* | i | x | x | CHO-K1 Tl ctr=-9.4;KCNQ1 pot spec=-12.0;KCNQ2 pot confirm=32.6*;Kir21 spec=-64.0;KCNQ2 W236L pot=i
Cc1nc2c(C(=O)NCc3ccccc3Cl)c[nH]n2c(=O)c1Cl | x | i | x | x
CSC1=C(C#N)C(CC(C)C)C(C(C)=O)=C(C)N1 (centres undefined) | 1.25 | i | 72.5%* | i
COc1ccc(CC(=O)Nc2ccc(N3CCCC3)c(C)c2)cc1 | 6.81* | i | 34.0%* | i | CHO-K1 Tl ctr=9.8*;KCNQ1 pot spec=57.3*;KCNQ2 pot confirm=21.7*;Kir21 spec=-99.2;KCNQ2 W236L pot=i
CCNc1nc(SC(C)C(=O)Nc2ccccc2)nc(N2CCOCC2)n1 (centres undefined) | 0.37 | i | x | x
O=C(Cn1cccc1C(=O)c1ccccc1)NCc1cccc(Cl)c1 | x | i | x | x
Cc1cccc(N(C(=O)c2snc(C(N)=O)c2N)C(C(=O)NCC2CCCO2)c2ccc3ncccc3c2)c1 (centres undefined) | 0.02 | i | x | x
CCOc1nc(-c2ccccc2)c2cc(Br)ccc2n1 | x | i | x | x
COc1ccc(C2CC(=O)C=C(NCc3ccccc3)C2)cc1 (centres undefined) | x | i | x | x
COc1ccccc1CNC(=O)CS(=O)(=O)c1ccc(C)cc1 | 0.7 | i | x | x
Cc1ccc(C(=O)NC(C)c2ccc3c(c2)OCO3)s1 (centres undefined) | 3.1 | i | x | x
c1ccc(-c2nc(N3CCNCC3)nc3ccccc23)cc1 | x | i | 50.5%* | i
COc1ccc(C(=O)NC(=S)N2CCC(C)CC2)cc1Br | 6.49* | i | i | 247.0%* | CHO-K1 Tl ctr=-13.9;KCNQ1 pot spec=-15.1;KCNQ2 pot confirm=-1.6;Kir21 spec=-38.1;KCNQ2 W236L pot=i
CCOC(=O)CNc1c(-c2ccc(O)cc2)nc2ccccn12 | x | i | x | x
COc1ccc(C(=O)N/C(=C\c2cn(S(=O)(=O)N(C)C)c3ccccc23)C(=O)N2CCOCC2)cc1 | 0.1 | i | x | x
O=C(Cc1ccccc1)Nc1nc(=O)c2ccccc2s1 | 2.68 | i | x | x
COc1ccccc1C(=O)NCCC(=O)N1CCN(c2cccc(C(F)(F)F)c2)CC1 | x | i | x | x
CCC(=O)Oc1ccc(C2NC(=O)c3ccccc3O2)cc1OC (centres undefined) | 0.32 | i | x | x
CN(C)CCNC(=O)COc1ccc(C23CC4CC(CC(C4)C2)C3)cc1 | x | i | 41.0%* | i
CC(C)=CCc1cc([C@@H]2COc3c(ccc4c3C=CC(C)(C)O4)C2)c(O)cc1O | 6.01* | i | i | i | CHO-K1 Tl ctr=-7.0;KCNQ1 pot spec=-2.5;KCNQ2 pot confirm=-25.0;Kir21 spec=-28.0
Oc1ccc(/C=N/n2c(C3CCCCC3)n[nH]c2=S)c(O)c1 | x | i | x | x
CC(C)(C)CC(=O)Nc1ccc(-c2cn3cccnc3n2)cc1 | 0.74 | i | x | x
Cc1cc(C)c(S(=O)(=O)Nc2ccc(O)c(Sc3ncn[nH]3)c2)cc1C | 3.54 | i | x | x
